Unmarked numbers belong to inactive results. The source made the active and inactive calls. No stated cut-off is given here; in the data, active means remaining activity below about 50%; inactive means the rest.
What follows are molecules tested against Phospholipase D1 (Homo sapiens) (UniProt Q13393) (assay: cellular phospholipase D1 activity inhibition – Calu-1 cells, single concentration (AID 602144;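 further: tested at 200 nM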)). Details: cellular PLD1 activity, active compounds read low.
Chain of Phospholipase D1 (Homo sapiens) (Q13393 whole entry, looked up): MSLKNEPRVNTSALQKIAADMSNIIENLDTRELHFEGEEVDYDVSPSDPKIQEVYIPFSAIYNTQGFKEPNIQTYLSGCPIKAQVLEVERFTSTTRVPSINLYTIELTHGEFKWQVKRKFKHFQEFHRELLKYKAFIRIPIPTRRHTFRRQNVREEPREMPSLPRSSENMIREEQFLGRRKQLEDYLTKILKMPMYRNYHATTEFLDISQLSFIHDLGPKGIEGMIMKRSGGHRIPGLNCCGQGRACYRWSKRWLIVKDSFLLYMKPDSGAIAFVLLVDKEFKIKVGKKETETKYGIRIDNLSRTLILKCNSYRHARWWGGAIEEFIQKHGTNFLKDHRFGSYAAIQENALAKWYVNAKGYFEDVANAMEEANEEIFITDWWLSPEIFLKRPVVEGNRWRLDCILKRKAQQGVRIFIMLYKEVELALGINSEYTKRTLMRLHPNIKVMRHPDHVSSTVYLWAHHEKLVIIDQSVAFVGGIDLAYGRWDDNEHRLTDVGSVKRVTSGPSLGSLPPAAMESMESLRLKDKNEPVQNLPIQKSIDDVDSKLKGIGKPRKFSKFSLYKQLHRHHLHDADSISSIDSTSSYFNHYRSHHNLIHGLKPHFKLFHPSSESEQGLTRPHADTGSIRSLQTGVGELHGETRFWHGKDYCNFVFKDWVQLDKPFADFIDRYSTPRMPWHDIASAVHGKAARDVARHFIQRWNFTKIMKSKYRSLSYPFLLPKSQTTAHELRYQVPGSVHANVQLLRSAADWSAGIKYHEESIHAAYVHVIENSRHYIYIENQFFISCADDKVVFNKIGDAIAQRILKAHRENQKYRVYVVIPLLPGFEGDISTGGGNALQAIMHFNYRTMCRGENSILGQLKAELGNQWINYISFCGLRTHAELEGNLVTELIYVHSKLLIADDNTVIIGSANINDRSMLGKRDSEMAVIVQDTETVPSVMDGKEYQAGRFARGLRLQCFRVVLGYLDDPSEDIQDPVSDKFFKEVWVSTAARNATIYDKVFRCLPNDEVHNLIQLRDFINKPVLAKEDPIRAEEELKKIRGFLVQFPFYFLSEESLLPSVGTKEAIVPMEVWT
Chain of Phospholipase D1 (Homo sapiens) (Q13393 whole entry, looked up): as above

| Compound | remaining activity |
| --- | --- |
| CC1(C)[C@@H]2CC[C@@]1(CS(=O)(=O)NCCN1CCC(n3c(=O)[nH]c4ccccc43)CC1)C(=O)C2 | 103% |
| C[C@@H](CN1CCC(n2c(=O)[nH]c3ccc(F)cc32)CC1)NC(=O)c1ccc(Cl)cc1 | 17.7% (active) |
| O=C(NCCN1CCC2(CC1)CCN(c1ccccc1)C2=O)c1cnc2ccccc2c1 | 109% |
| O=C(c1ccc(Cl)cc1)N1CCC(n2c(=O)[nH]c3cc(Cl)ccc32)CC1 | 79.2% |
| O=C(NCCN1CCC(n2c(=O)[nH]c3cc(Cl)ccc32)CC1)c1ccc2ccccc2c1 | 10.3% (active) |
| NC1(CN2CCC(n3c(=O)[nH]c4ccccc43)CC2)CCCC1 (tested in a mixture with another compound) | 86.8% |
| C[C@@H](CN1CCC2(C=Cc3ccccc32)CC1)NC(=O)[C@H]1C[C@@H]1c1ccccc1 | 126% |
| O=c1[nH]c2ccccc2n1C1CCN(CCNC(=S)Nc2ccccn2)CC1 | 148% |
| O=C(NCCN1CCC(n2c(=O)[nH]c3ccc(F)cc32)CC1)c1ccc(Cl)c(Cl)c1 | 0% (active) |
| Cc1ccc(S(=O)(=O)NCCN2CCC(n3c(=O)[nH]c4ccccc43)CC2)cc1 | 104% |
| C[C@H](CN1CCC2(CC1)CNCc1ccccc12)NC(=O)c1ccc2ccccc2c1 | 126% |
| O=C(NCCN1CCC(n2c(=O)[nH]c3ccccc32)CC1)NCc1cccc(F)c1 | 45.6% (active) |
| O=C(NCCN1CCC(C(=O)NCC2CC2)CC1)c1ccc2ccccc2c1 | 106% |
